Consider six compounds from PubChem BioAssay (EPA / NIEHS).

Some compounds were tested as several samples or in several runs, with calls that do not always agree. Active and inactive are the calls of the source. Rule for the calls: active = hit-call score of the fitted dose curve at least 0.9, where 1 is the maximum; inactive = score below 0.9.

Read-out in experiment [1]: Thrombomodulin, THBD (gene 7056)
As to the kind of experiment: BSK_3C_Thrombomodulin: BioMAP Diversity Plus: 3C Assay for Thrombomodulin Biomarker Activity (AID 2283029). The settings on record: primary human endothelial cells (HUVEC); actives raise or lower the signal. Summed up:
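HUVEC, 3C conditions; compound 24 h; thrombomodulin by ELISA; bidirectional curve fit vs DMSO baseline; parallel SRB total-protein staining for cytotoxicity.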

Read-out in experiment [2]: Urokinase-type plasminogen activator receptor (uPAR), PLAUR (gene 5329)
As to the kind of experiment: BSK_4H_uPAR: BioMAP Diversity Plus: 4H Assay for Urokinase-type plasminogen activator receptor (uPAR) Biomarker Activity (AID 2283030). The settings on record: primary human endothelial cells (HUVEC); actives raise or lower the signal. Summed up:
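uPAR level read by ELISA on HUVEC cultures (BioMAP 4H) 24 h post-dosing, analyzed for gain or loss relative to DMSO. Parallel SRB staining assessed overt cytotoxicity.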

Read-out in experiment [3]: Vascular endothelial growth factor receptor 2 (Homo sapiens) (UniProt P35968)
Nature of the experiment: BSK_4H_VEGFRII: BioMAP Diversity Plus: 4H Assay for Vascular endothelial growth factor receptor 2 (VEGFR2) Biomarker Activity (AID 2283031).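 For AC50: cell-surface VEGFR2 protein level quantified by ELISA.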 The settings on record: primary human endothelial cells (HUVEC); actives raise or lower the signal. Summed up: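 Measured by ELISA after 24 h of compound treatment: VEGFR2 on primary human umbilical vein endothelial cells, fitted in both directions relative to DMSO. Parallel cultures received SRB staining (560 nm) for overt cytotoxicity.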

Read-out in experiment [4]: Human Leukocyte Antigen - DR isotype (HLADR), HLA-DRA (gene 3122)
Nature of the experiment: BSK_BE3C_HLADR: BioMAP Diversity Plus: BE3C Assay for Human Leukocyte Antigen - DR isotype (HLADR) Biomarker Activity (AID 2283032). The settings on record: primary human bronchial epithelial cells; actives raise or lower the signal. An outline of the steps:
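Primary human bronchial epithelial cells (BE3C); 24 h chemical exposure; HLA-DR by ELISA; bidirectional curve fit vs DMSO baseline.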

Read-out in experiment [5]: Vascular cell adhesion molecule 1 (VCAM1), VCAM1 (gene 7412)
As to the kind of experiment: BSK_4H_VCAM1: BioMAP Diversity Plus: 4H Assay for Vascular cell adhesion molecule 1 (VCAM1) Biomarker Activity (AID 2283033).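 For outcome: cell-surface VCAM-1 protein measured by ELISA.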 The settings on record: primary human endothelial cells (HUVEC); actives raise or lower the signal. An outline of the steps:
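HUVEC, 24 h post-dose; VCAM-1 by ELISA. Bidirectional curve fit vs DMSO baseline. Parallel SRB total-protein stain (0.1% SRB after 10% TCA fixation, 560 nm) for cytotoxicity.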

Read-out in experiment [6]: Interferon-gamma inducible Protein 10 (IP10), CXCL10 (gene 3627)
As to the kind of experiment: BSK_BE3C_IP10: BioMAP Diversity Plus: BE3C Assay for Interferon-gamma inducible Protein 10 (IP10) Biomarker Activity (AID 2283034). The settings on record: primary human bronchial epithelial cells; actives raise or lower the signal. An outline of the steps:
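ELISA readout of IP-10 in BE3C system: primary human bronchial epithelial cells, 24 h post-dosing; bidirectional curve fit vs DMSO baseline.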

Read-out in experiment [7]: Monokine induced gamma interferon (MIG), CXCL9 (gene 4283)
Nature of the experiment: BSK_BE3C_MIG: BioMAP Diversity Plus: BE3C Assay for Monokine induced gamma interferon (MIG) Biomarker Activity (AID 2283035).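 For outcome: MIG protein measured by ELISA in BE3C cultures after 24 h of dosing.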 The settings on record: primary human bronchial epithelial cells; actives raise or lower the signal. Summed up:
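hu bronchial epithelial 1° cells, 24 h cpd; MIG by ELISA; bidirectional fit, DMSO = baseline.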

Read-out in experiment [8]: Transforming growth factor beta 1 (TGFb1), TGFB1 (gene 7040)
As to the kind of experiment: BSK_BE3C_TGFb1: BioMAP Diversity Plus: BE3C Assay for Transforming growth factor beta 1 (TGFb1) Biomarker Activity (AID 2283036;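 note: TGF-b1 protein level measured by ELISA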). The settings on record: primary human bronchial epithelial cells; actives raise or lower the signal. An outline of the steps: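 Read-out: ELISA for TGF-b1 in primary human bronchial epithelial cultures, 24 h post-dose. Bidirectional curve fitting vs DMSO control; gain or loss of signal both scored.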

Read-out in experiment [9]: Plasminogen activator inhibitor-1 (PAI1), SERPINE1 (gene 5054)
As to the kind of experiment: BSK_BE3C_PAI1: BioMAP Diversity Plus: BE3C Assay for Plasminogen activator inhibitor-1 (PAI1) Biomarker Activity (AID 2283037). The following applies: primary human bronchial epithelial cells; actives raise or lower the signal. An outline of the steps: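 ELISA read-out of PAI-1 from human bronchial epithelial primary cells, 24 h post-dosing; bidirectional curve fit vs DMSO baseline, gain or loss of signal scored.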

Read-out in experiment [10]: urokinase plasminogen activator (uPA), PLAU (gene 5328)
As to the kind of experiment: BSK_BE3C_uPA: BioMAP Diversity Plus: BE3C Assay for urokinase plasminogen activator (uPA) Biomarker Activity (AID 2283038).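 Note: uPA protein level quantified by ELISA in cell cultures; uPA read one day after compound addition.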 The settings on record: primary human bronchial epithelial cells; actives raise or lower the signal. Summed up:
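ELISA for uPA on human primary bronchial epithelial cultures 24 h post-treatment, gain or loss against DMSO. Parallel SRB staining (0.1% after 10% TCA fixation, 560 nm) assessed overt cytotoxicity.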

Read-out in experiment [11]: Urokinase-type plasminogen activator receptor (uPAR), PLAUR (gene 5329)
As to the kind of experiment: BSK_BE3C_uPAR: BioMAP Diversity Plus: BE3C Assay for Urokinase-type plasminogen activator receptor (uPAR) Biomarker Activity (AID 2283039).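 For outcome: uPAR protein level measured by ELISA on the cells; cells exposed to compound for one day before measurement.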 The settings on record: primary human bronchial epithelial cells; actives raise or lower the signal. Summed up: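 ELISA readout of uPAR on human lung primary bronchial epithelial cells, 24 h post-dosing. Bidirectional curve fit relative to DMSO vehicle baseline; gain or loss of signal both scored.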

Read-out in experiment [12]: Interleukin-6 (IL6), IL6 (gene 3569)
As to the kind of experiment: BSK_CASM3C_IL6: BioMAP Diversity Plus: CASM3C Assay for Interleukin-6 (IL6) Biomarker Activity for (AID 2283040). The settings on record: primary human coronary artery smooth muscle cells; actives raise or lower the signal.

Read-out in experiment [13]: Tissue plasminogen activator (tPA), PLAT (gene 5327)
As to the kind of experiment: BSK_BE3C_tPA: BioMAP Diversity Plus: BE3C Assay for Tissue plasminogen activator (tPA) Biomarker Activity (AID 2283041).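 For outcome: tPA level quantified by ELISA one day after compound addition.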 The following applies: primary human bronchial epithelial cells; actives raise or lower the signal. Summed up: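 ELISA read-out of tPA on human primary bronchial epithelial cells, 24 h post-dosing; bidirectional fit vs DMSO negative control/baseline.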

Read-out in experiment [14]: Interleukin-8 (IL8), CXCL8 (gene 3576)
Nature of the experiment: BSK_CASM3C_IL8: BioMAP Diversity Plus: CASM3C Assay for Interleukin-8 (IL8) Biomarker Activity (AID 2283042).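 Note: IL-8 protein level quantified by ELISA.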 The following applies: primary human coronary artery smooth muscle cells; actives raise or lower the signal.

Read-out in experiment [15]: Human Leukocyte Antigen - DR isotype (HLADR), HLA-DRA (gene 3122)
As to the kind of experiment: BSK_CASM3C_HLADR: BioMAP Diversity Plus: CASM3C Assay for Human Leukocyte Antigen - DR isotype (HLADR) Biomarker Activity (AID 2283043).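 Note: cell-surface HLA-DR protein level quantified by ELISA.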 The following applies: primary human coronary artery smooth muscle cells; actives raise or lower the signal.

Read-out in experiment [16]: Macrophage colony-stimulating factor (MCSF), CSF1 (gene 1435)
Nature of the experiment: BSK_CASM3C_MCSF: BioMAP Diversity Plus: CASM3C Assay for Macrophage colony-stimulating factor (MCSF) Biomarker Activity (AID 2283044).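 Note: M-CSF protein amount quantified by ELISA after 24 h exposure.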 The following applies: primary human coronary artery smooth muscle cells; actives raise or lower the signal.

Read-out in experiment [17]: Low-density lipoprotein receptor (LDLR), LDLR (gene 3949)
As to the kind of experiment: BSK_CASM3C_LDLR: BioMAP Diversity Plus: CASM3C Assay for Low-density lipoprotein receptor (LDLR) Biomarker Activity (AID 2283045).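 Note: LDLR protein level on the cell surface quantified by ELISA.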 The settings on record: primary human coronary artery smooth muscle cells; actives raise or lower the signal.

Read-out in experiment [18]: Monocyte Chemoattractant Protein-1 (MCP1), CCL2 (gene 6347)
Nature of the experiment: BSK_CASM3C_MCP1: BioMAP Diversity Plus: CASM3C Assay for Monocyte Chemoattractant Protein-1 (MCP1) Biomarker Activity (AID 2283046).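 Note: MCP-1 level quantified by ELISA 24 h after dosing.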 The settings on record: primary human coronary artery smooth muscle cells; actives raise or lower the signal.

Experiment [19] is described as follows: BSK_CASM3C_Proliferation: Cell Proliferation Assessment in the BioMAP Diversity Plus: CASM3C Assay (AID 2283047).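 Note: sulforhodamine B total protein stain as relative cell number at 560 nm; sub-confluent cells exposed 48 h before staining; fitted both ways against DMSO so gain or loss of cell number.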 The following applies: primary human coronary artery smooth muscle cells.
Read-out in experiment [20]: Monokine induced gamma interferon (MIG), CXCL9 (gene 4283)
Nature of the experiment: BSK_CASM3C_MIG: BioMAP Diversity Plus: CASM3C Assay for Monokine induced gamma interferon (MIG) Biomarker Activity (AID 2283048).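 Note: MIG protein level measured by ELISA.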 The following applies: primary human coronary artery smooth muscle cells; actives raise or lower the signal.

Consider `Cn1sc(Cl)cc1=O`, for which the result in experiment [1], in [2], in [3], in experiment [4], in experiment [6] and in [7] was inactive. Also, the result in experiment [8], in experiment [9], in experiment [10], in experiment [11], in [13] and in experiment [14] was inactive. Besides, the outcome in experiment [15], in experiment [16], in experiment [17], in experiment [18] and in experiment [20] was inactive. Further, the values for the AC50 in experiment [5], in [12] and in experiment [19] were 20 µM (active), 20 µM (active) and 6.81 µM (active), respectively.
In the case of `Nc1ncc([N+](=O)[O-])s1`, the result in [1], in [2], in [3], in experiment [4], in experiment [5] and in experiment [6] was inactive. The result in [7], in [8], in experiment [9], in experiment [10], in experiment [11] and in experiment [12] was inactive. Further, the result in experiment [13], in experiment [14], in [15], in [16], in experiment [17] and in [18] was inactive. Also, the result in experiment [19] and in experiment [20] was inactive.
For the compound `O=[N+]([O-])c1ccc2c3c(cccc13)CC2`, the outcome in [1], in [2], in experiment [3], in experiment [4], in [5] and in [6] was inactive. Further, the outcome in [7], in [8], in experiment [9], in experiment [10], in [12] and in experiment [13] was inactive. The outcome in experiment [14], in experiment [15], in [16], in experiment [17], in experiment [18] and in experiment [19] was inactive. Also, in [20], the outcome was inactive. Further, the AC50 in experiment [11] was 1.19 µM (active).
Regarding `O=C(Nc1ccc2[nH]ccc2c1)c1cc2cc(F)ccc2n1Cc1cccc(F)c1`, the result in [1], in [8] and in [10] was inactive. The AC50 in experiment [2] is 9.25 µM (active); in experiment [3] it was 8.6 µM (active); in experiment [4] it was 5.82 µM (active); in experiment [5], 8.66 µM (active); in experiment [7], 8.22 µM (active); in experiment [9], 5.51 µM (active). The AC50 in experiment [11] was 6.74 µM (active); in experiment [12], 33.5 µM (active); in experiment [13], 5.75 µM (active); in [14] it was 23.6 µM (active); in experiment [15], 17.8 µM (active); in experiment [16], 33.7 µM (active). Further, the AC50 in [17] was 14.6 µM (active); in [18], 31.6 µM (active); in [19], 21.1 µM (active); in experiment [20] it was 31.2 µM (active).
As for `COC(=O)Cc1ccccc1`, the result in experiment [1], in experiment [2], in [3], in experiment [4], in [5] and in experiment [6] was inactive. For the same compound, the outcome in experiment [7], in experiment [9], in experiment [10], in [11], in experiment [12] and in experiment [13] was inactive. The outcome in [14], in [15], in experiment [16], in experiment [17], in experiment [18] and in experiment [19] was inactive. Moreover, in experiment [20], the outcome was inactive.
`COc1cc(-c2ccc(N)c(OC)c2)ccc1N`: the result in experiment [1], in experiment [2], in experiment [3], in [4], in experiment [5] and in experiment [6] was inactive. Also, the result in [7], in experiment [8], in experiment [9], in experiment [10], in experiment [11] and in experiment [12] was inactive. Further, the result in experiment [13], in [14], in experiment [15], in [16], in experiment [17] and in [18] was inactive. Also, the result in [19] and in [20] was inactive. Also, in [19], the AC50 is 15 µM (active).
